Source: publication PMC4552634, “A New Set of Chemical Starting Points with Plasmodium falciparum Transmission-Blocking Potential for Antimalarial Drug Discovery” (PLoS ONE, 2015)
Read-outs that look alike come from different tables or passages of the source. Out of some 13,000 compounds screened, about 3,200 (25%) showed an effect of 50% or more. The list shows a part of the results.

Test system: P. falciparum stage V gametocytes
Parameters: BacTiter-Glo ATP luminescence viability of purified stage V gametocytes in 384-well plates, per cent inhibition versus DMSO
Settings: 48 h, 5 µM, inhibitor

SMILES	% Inhibition	% Inhibition (% Inhibition)
Nc1ccc(-c2ccc3ccnc(N)c3c2)cn1 [TCMDC-133428]	40.89%	–
O=C(O)CNCC(O)c1ccccc1 (stereo not drawn) [TCMDC-131775]	4.722%	–
Cc1ccc(-c2nc(N3CCN(C(=O)c4ccco4)CC3)c3ccc(Cl)cc3n2)cc1 [TCMDC-124781]	24.46%	–
COC(=O)c1ccc(CC(C)NCC(O)c2cccc(C(F)(F)F)c2)cc1 (stereo not drawn) [TCMDC-131438]	–	6.787%
CC(CN1CCN(C)CC1)C(=O)Nc1ccc(-c2cccc(-c3nc4ccccc4[nH]3)c2)cc1 (stereo not drawn) [TCMDC-137139]	81.76%	–
COC(=O)c1ccc(C[C@@H](C)NC[C@H](O)c2cccc(C(F)(F)F)c2)cc1 [TCMDC-131458]	–	35.35%
CCOC(=O)c1ccc(OCCOc2ccccc2)cc1 [TCMDC-125533]	1.604%	–
CCC(C(C)C)n1ccc2c3c(N)nc(N)nc3ccc21 (stereo not drawn) [TCMDC-137872]	10.31%	–
Cc1nc(N)nc(N)c1OCc1cccc2ccccc12 [TCMDC-131357]	-0.5645%	–
CCCCCCCCc1c(C)[nH]c(C)c(C#N)c1=O [TCMDC-137431]	44.76%	–
COC(=O)c1ccc(C[C@@H](C)NC[C@H](O)c2cccc(C(F)(F)F)c2)cc1 [TCMDC-131475]	–	15.4%
O=C(Nc1cccc(-c2nn3ncccc3c2-c2ccnc(Nc3cccc(C(F)(F)F)c3)n2)c1)c1c(F)cccc1F [TCMDC-135549]	-33.07%	–
COc1ccc(-c2cnc3ccc(NCc4ccc(S(N)(=O)=O)cc4)nn23)cn1 [TCMDC-136688]	73.26%	–
O=c1ccc(CNc2nc(NCCc3ccccc3)nc3cc(Cl)ccc23)c[nH]1 [TCMDC-136510]	52.65%	–
CCCc1ccc(C2CCN(CCCCNC(=O)c3ccc(NC(=O)c4ccc(Cl)cc4)cc3)CC2)cc1 [TCMDC-138358]	87.46%	–
CCOC(=O)C(NC(=O)c1ccc([N+](=O)[O-])o1)C(C)C (stereo not drawn) [TCMDC-131607]	14.28%	–
N=C(N)c1ccc(NC(=O)c2cc(Sc3ccc(O)c(C(=O)Nc4ccc(C(=N)N)cc4)c3)ccc2O)cc1 [TCMDC-136287]	-39.81%	–
CC(C)(CNC(=O)C1CCN(CCOCc2ccccc2)CC1)c1nc(-c2ccc(Cl)c(O)c2)c(-c2ccncc2)[nH]1 [TCMDC-141122]	-51.1%	–
